Data published in PubChem BioAssay AID743287 (Broad Institute, 2014).
Values joined by “and” are separate entries in the source; they are usually repeats but may differ in a detail not shown here. Equal values may be shown once. Out of some 370,000 compounds screened, about 2,300 (0.62%) were called active. Many of the other results were omitted from the sample, so actives are more common in it than they were. A number with no mark means an inactive call.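 How the source made its calls: active means lowest replicate activation of at least 40%, so every replicate reaches that level; inactive means the rest.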

Test: primary screen for activators of insulin secretion dependent on glucose, INS-1E cells, GLuc reporter luminescence (AID 743287);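 further: 0% = median of neutral control wells and 100% = median of IBMX positive control wells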
Conditions: INS-1E GLuc reporter insulin secretion, 2-3 h, at 16.6 µM, hits give high values

SMILES | activation
COC(=O)c1ccc(C(=O)Nc2cc(Cl)ccc2Cl)cc1NC(=O)c1ccccc1C | 82.6% (active)
COC(=O)C1=C(C)N(Cc2ccc(F)cc2)C(=S)NC1c1cccc(Cl)c1 (configuration not stated) | -20.6%
CN(C)C(=O)[C@@H]1[C@@H](CO)[C@@H]2Cn3c(ccc(-c4ccccc4)c3=O)[C@@H]2N1CCC(F)(F)F | 21.1%
CC(C)CC#Cc1ccc([C@H]2[C@H]3CN(C(=O)c4cnccn4)CC(=O)N3[C@H]2CO)cc1 | 54.1% (active)
Cc1ccc(C(C)C)cc1OCCN1CCCC1 | 12.9%
COc1ccccc1CNC(=O)C[C@H]1C[C@@H]2c3cc(NC(=O)Nc4ccccc4F)ccc3O[C@@H]2[C@H](CO)O1 | 13.4%
C[C@H](CO)N1C[C@H](C)[C@@H](CN(C)S(=O)(=O)c2cccc(F)c2)Oc2ncc(-c3cccc(F)c3)cc2C1=O | 3.46%
CCSc1ccccc1C(=O)Nc1ccc2c(c1)OCO2 | -1.24%
COCC(=O)N(C)C[C@H]1Oc2cc(Br)ccc2S(=O)(=O)N([C@H](C)CO)C[C@H]1C | 46.1% (active)
C[C@@H]1CN([C@@H](C)CO)C(=O)c2cc(NC(=O)Nc3ccccc3)ccc2O[C@H]1CN(C)S(=O)(=O)c1ccccc1 | 6.36%
COC(=O)C1=C(C)N(Cc2ccccc2)C(=NCCCOC(C)C)N[C@H]1c1ccccc1 | -19.7%
Cc1ccc2[nH]c(=O)c(CN(C)S(=O)(=O)c3cccc4nonc34)cc2c1 | 6.21%
Cc1ccc(-c2cc(=O)[nH]c(NCc3ccccc3)n2)cc1 | 0.61%
COc1ccc2c3c([nH]c2c1)[C@@H](CO)N(C(=O)C1CC1)CC31CCN(C(=O)c2ccncc2)CC1 | 1.51%
O=C(CSc1nc2ccccc2c(=O)n1CCCO)NC1CC1 | 4.63%
CCS(=O)(=O)Nc1ccc2c(c1)C(=O)N(C)[C@H]1CC[C@@H](CC(=O)N3CCCCC3)O[C@H]1CO2 | -5.88%
S=c1[nH]nc(-c2ccccc2)n1/N=C/c1c[nH]c2ccccc12 | 41.8% (active)
C[C@@H]1CN([C@H](C)CO)C(=O)c2cc(NC(=O)Cn3cnnn3)ccc2O[C@@H]1CN(C)C(=O)Nc1ccc2c(c1)OCO2 | 6.33%
COc1ccc2c3c(n(C)c2c1)[C@H](CO)N(Cc1ccccc1)CC31CCN(C)CC1 | 15.2%
CNc1nc(-c2ccccc2)cc(-c2ccccc2)n1 | 50.3% (active)
CC(=O)Nc1cc(-c2ccc(N3CCN(C)CC3)cc2)cn2c(-c3cccc(C(=O)N(C)C)c3)cnc12 | 40.3% (active)
Cc1noc(C)c1NC(=O)Nc1ccc2c(c1)CC(=O)N([C@@H](C)CO)C[C@H](C)[C@@H](CN(C)C(=O)Nc1ccc3c(c1)OCO3)O2 | 5.38%
COc1ccc(C(=O)Nc2ccc(C3(C#N)CCCC3)cc2)cc1OC | -6.21%
N#Cc1ccc(-c2ccc([C@@H]3[C@H]4CNC[C@@H]3N4Cc3cc(F)ccc3F)cc2)cc1 | 137% (active)
COc1ccc(CN2CC[C@H]3C=CC[C@@H](C(=O)N4CCOCC4)[C@H]3C2=O)cc1OC | 9.86%
CC(C)C#Cc1ccc([C@H]2[C@@H](C#N)N(C(=O)CN(C)C)[C@H]2CO)cc1 | 1.29%

SMILES | activation
O=C(Nc1ccc2c(c1)OCO2)c1sc2cc(Cl)ccc2c1Cl | 69.2% (active)
COc1ccc(CCNC(=O)CCc2ccccc2O)cc1OC | 55.3% (active)
C=CCN(CC=C)S(=O)(=O)c1ccc(C(=O)Nc2sc3c(c2C(N)=O)CCCCC3)cc1 | 47.2% (active)
CCC1OC(c2ccc([N+](=O)[O-])cc2)=Nc2ccccc21 (configuration not stated) | 0.826%
O=C(COC(=O)Cn1cnc2ccccc21)Nc1cccc2c1C(=O)c1ccccc1C2=O | 4.13%
CC1(C(=O)NS(=O)(=O)c2ccccc2)CCN1C(=O)C1CCCCC1 (configuration not stated) | 4.33%
COc1cccc(CNC(=O)c2cc3c(c(-c4cccc(-c5ccc(C#N)cc5)c4)n2)[C@@H](CCO)N([S@](=O)C(C)(C)C)C3)c1 | 11.4%
CC(=O)Nc1cc(-c2ccccc2F)cn2c(-c3cccc(C(F)(F)F)c3)cnc12 | 2.99%
NCCCNC(=S)NCCCN(Cc1ccc(Cl)cc1)c1ccc(Br)cn1 | 57.1% (active)
O=c1[nH]c2ccccc2n1C1CCN(CCOc2ccccc2)CC1 | -4.23%
CNC[C@H]1Oc2cc(C#CCOC)ccc2S(=O)(=O)N([C@@H](C)CO)C[C@H]1C | 4.43%
COC(=O)C1=C(C)N(C)C(=S)NC1c1cc(OC)ccc1OC (configuration not stated) | -51%
CCCC(=O)Nc1ccc2c(c1)C(=O)N(C)[C@@H]1CC[C@H](CC(=O)NCCOC)O[C@H]1CO2 | -1.04%
CC1CCN(c2nc3c(c(=O)[nH]c(=O)n3C)n2CCCc2ccccc2)CC1 | 3.62%
C[C@H](CO)N1C[C@H](C)[C@@H](CN(C)C(=O)Nc2ccnc(N3CCOCC3)c2)OCc2ccccc2-c2c(n(C)c3ccccc23)C1=O | -17.9%
O=C(Nc1cc(F)ccc1F)N1CCCCN2[C@H](CO)[C@@H](c3ccc(-c4cccnc4)cc3)[C@@H]2C1 | -2.5%
COc1ccc(S(=O)(=O)N(C)C)cc1NC(=O)COC(=O)c1n[nH]c2ccccc12 | -5.72%
O=C(C[C@@H]1CC[C@@H]2[C@H](COC[C@H](O)CN2S(=O)(=O)c2ccccc2)O1)N[C@H]1CCN(Cc2ccccc2)C1 | 4.06%
COc1ccc(NC(=O)N(C)C[C@H]2Oc3c(NC(=O)Nc4cccc5ccccc45)cccc3C(=O)N([C@H](C)CO)C[C@@H]2C)cc1 | -5.46%
CCc1nc2c(OCCC3CCCCC3)cccn2c1N(C)C(=O)c1ccco1 | 42% (active)
CO[C@@H]1CN(C)C(=O)c2ccc(NC(=O)Nc3ccccc3)cc2OC[C@@H](C)N(C(=O)Nc2c(C)noc2C)C[C@@H]1C | -0.32%
C[C@H]1CN([C@@H](C)CO)C(=O)Cc2cc(NC(=O)NC3CCCCC3)ccc2O[C@H]1CN(C)S(=O)(=O)c1ccccc1 | -7.37%
C=CCN=C1NC(c2cccc(C(F)(F)F)c2)C(C(=O)OC)=C(C)N1C (configuration not stated) | -3.97%
C[C@H]1CN([C@@H](C)CO)C(=O)c2c(c3ccccc3n2C)-c2ccccc2CO[C@@H]1CN(C)C(=O)Nc1ccnc(N2CCOCC2)c1 | -10.3%
COc1ccc(CN2CCOC2=O)cc1OC | 59.2% (active)
O=C(COC(=O)c1ncc(Cl)c(Cl)c1Cl)NNC(=O)c1ccccc1 | -6.14%

SMILES | activation
COc1ccccc1C(=O)NC(=S)NC12CC3CC(CC(C3)C1)C2 | 41.4% (active)
CC(=O)c1cccc(-c2cnc3c(NC=O)cc(-c4ccc(N5CCN(C)CC5)cc4)cn23)c1 | 9.93%
O=C(NNC(=O)c1cccc(S(=O)(=O)Nc2ccc(Cl)cc2)c1)c1ccc(=O)[nH]c1 | 0.241%
CCC(=O)N1CCC2(CC1)CN(Cc1cc(F)ccc1F)[C@@H](CO)c1c2c2ccc(OC)cc2n1C | -0.065%
O=C(CC(c1ccccc1)c1cc(Cl)ccc1O)NCCN1CCOCC1 (configuration not stated) | -15%
CCc1nc2c(OCc3ccc(F)c(F)c3)cccn2c1N(C)C(=O)c1ccco1 | -1.95%
O=C(c1cnccn1)N1CC(=O)N2[C@H](C1)[C@@H](c1ccc(C#CC3CCCCC3)cc1)[C@@H]2CO | 1.34%
O=C(CNC(=O)c1cc(S(=O)(=O)N2CCOCC2)ccc1N1CCCC1)Nc1ccc(F)c(F)c1 | -28.2%
COCCCNC(=O)CNC(=O)c1nn(-c2ccc(OC)cc2)c(=O)c2ccccc12 | 5.37%
Cc1cccc(-c2ccc(C3[C@H]4CNC[C@@H]3N4S(=O)(=O)c3ccccc3F)cc2)c1 (some centres not stated) | -12.2% and 1.38%
COc1ccccc1-c1noc(CSc2nc(C)cc(=O)[nH]2)n1 | 5.85%
CCOc1ccc(NC(=O)CSc2nc3ccccc3c(=O)n2Cc2cccs2)cc1 | 60.2%
CCn1c(CNC(=O)c2ccco2)nnc1SCC(=O)Nc1cccc(F)c1 | -2.18%
Cn1c(=O)oc2cc(S(=O)(=O)N3CCC(C(=O)Nc4ccc(OC(F)(F)F)cc4)CC3)ccc21 | 48.6% (active)
O=C(Nc1ccc(S(=O)(=O)Nc2ncccn2)cc1)c1cncc(Br)c1 | 1.33%
CCC(=O)N1[C@@H](CO)[C@@H](c2ccc(C3=CCCC3)cc2)C12CN(C(=O)COC)C2 | 3.86%
CC(C)NC(=O)N(C)C[C@H]1Oc2ccc(NS(C)(=O)=O)cc2C(=O)N(C)C[C@@H]1C | -0.922%
COc1ccc(-c2ccccc2[C@@H]2[C@@H](C#N)N(C(=O)NC3CCCC3)[C@H]2CO)cc1 | -19.5%
CC[C@@H]1CC2=C(C(=O)OC(C)(C)O2)[C@@H](CC)O1 | -0.455%
COc1ccc2c3c(n(C)c2c1)[C@@H](CO)N(Cc1ccccc1OC)CC31CN(CC2CCOCC2)C1 | 10%
COc1ccc(CCNC(=O)CSc2nnc3ccc(-c4ccncc4)nn23)cc1 | 4.35%
O=C(CN(CC1CCCO1)C(=O)CNS(=O)(=O)c1ccc(F)cc1)NCc1ccco1 (configuration not stated) | 16.2%
Cc1ccccc1-c1ccc([C@H]2[C@H](CO)N3C(=O)CN(C(=O)c4cccnc4)C[C@@H]23)cc1 | 4.01%
CCOC(=O)c1cc(C(=O)Nc2ccc(S(=O)(=O)Nc3ccc(OC)cc3)cc2)nn1C | 17%
OC(c1ccc(Cl)cc1)C(CN1CCOCC1)c1ccccc1 (configuration not stated) | 225% (active)
